PubChem BioAssay (EPA / NIEHS)
Results filed as inconclusive are left out. Activity calls are given as the source filed them. The calls were made as follows, unless noted: active = hit-call score of the fitted dose curve at least 0.9, where 1 is the maximum; inactive = score below 0.9.

Key:
[1] = target: Myc proto-oncogene protein (Homo sapiens) (UniProt P01106); test: ATG_Myc_CIS: Attagene CIS-FACTORIAL HepG2 Assay for human Myelocytomatosis (Myc) Proto-Oncogene Transcription Factor (AID 2282990); conditions: HepG2, Attagene cis-reporter transcription factor activity; actives raise or lower the signal
Procedure, shortened: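 HepG2 cells transiently transfected with multiple cis-promoter-driven reporter transcription units, so endogenous TF activity is read. After 24 h compound exposure, reporter mRNA was quantified by RT-PCR, 6-FAM labelling, HpaI digestion and capillary electrophoresis; bidirectional fit versus DMSO.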

[2] = ATG_NRF2_ARE_CIS: Attagene CIS-FACTORIAL HepG2 Assay for human Nuclear Factor Erythroid 2 Related Factor 2 (NFR2) response to Antioxidant Response Elements (ARE) (AID 2282992); conditions: HepG2 Attagene ARE/NRF2 reporter, transcription factor activity; actives raise or lower the signal;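 as to AC50: reporter mRNA level measured by RT-PCR and capillary electrophoresis fluorescence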
Procedure, shortened: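 Readout: reporter mRNA quantified by RT-PCR plus FAM-labelled primer extension, HpaI digestion and capillary electrophoresis, 24 h after dosing transfected HepG2 cells. Gain or loss of signal is fitted bidirectionally against DMSO baseline.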

[3] = ATG_Oct_MLP_CIS: Attagene CIS-FACTORIAL HepG2 Assay for human Octamer-Binding Transcription Factor (Oct) (AID 2282993); conditions: HepG2 Attagene cis-factorial Oct reporter, mRNA; actives raise or lower the signal
Procedure, shortened: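 Read-out: reporter mRNA via RT-PCR plus capillary electrophoresis of 6-FAM-labelled fragments. Transiently transfected HepG2, 24 h exposure, endogenous TF activity on cis elements. Gain or loss of signal fitted relative to DMSO.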

[4] = target: Cellular tumor antigen p53 (Homo sapiens) (UniProt P04637); test: ATG_p53_CIS: Attagene CIS-FACTORIAL HepG2 Assay for human p53 Transcription Factor (AID 2282994); conditions: HepG2 p53 cis-element reporter, Attagene mRNA; actives raise or lower the signal
Procedure, shortened: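 Read-out: reporter mRNA by RT-PCR plus capillary electrophoresis with fluorescence detection. Human HepG2 liver cells carried transfected multi-reporter cis-element constructs, dosed 24 h. Gain or loss of signal fitted bidirectionally against DMSO control.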

[5] = target: human Retinoic Acid Receptor beta (RARb), RARB (gene 5915) (UniProt P10826); test: ATG_RARb_TRANS: Attagene TRANS-FACTORIAL HepG2 Assay for human Retinoic Acid Receptor beta (AID 2283004; active = hit-call score of the fitted dose curve at least 0.9, where 1 is the maximum)
Procedure, shortened: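 Readout is reporter mRNA induction: RNA reverse-transcribed, PCR-amplified, FAM-labelled, HpaI-cut and resolved by capillary electrophoresis. Transiently transfected HepG2 cells carrying exogenous NR–Gal4 chimeras were dosed for 24 h; activity fitted upward relative to DMSO.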

[6] = target: Retinoic acid receptor alpha (Homo sapiens) (UniProt P10276); test: ATG_RARa_TRANS: Attagene TRANS-FACTORIAL HepG2 Assay for human Retinoic Acid Receptor alpha (RARa) (AID 2283005; active = hit-call score of the fitted dose curve at least 0.9, where 1 is the maximum)
Procedure, shortened: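 HepG2 cells transiently transfected with multiple reporter units expressing chimeric RARα-GAL4 fusion, with GAL4-UAS-driven reporters. After 24 h compound exposure, reporter mRNA induction quantified by RT-PCR and capillary electrophoresis with fluorescent labeling; gain-of-signal fitted relative to DMSO control.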

[7] = target: Nuclear receptor subfamily 1 group I member 2 (Homo sapiens) (UniProt O75469); test: ATG_PXR_TRANS: Attagene TRANS-FACTORIAL HepG2 Assay for human Pregnane X Receptor (PXR) (AID 2283008; active = hit-call score of the fitted dose curve at least 0.9, where 1 is the maximum)
Procedure, shortened: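 Trans-factorial format: exogenous NR-Gal4 fusion activity, not endogenous factor, in transfected human HepG2 liver cells. After 24 h dosing, RNA isolated, reverse-transcribed, amplified and resolved by capillary electrophoresis; induction scored versus DMSO.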

[8] = target: human Retinoic Acid Receptor gamma (RARg), RARG (gene 5916) (UniProt P13631); test: ATG_RARg_TRANS: Attagene TRANS-FACTORIAL HepG2 Assay for human Retinoic Acid Receptor gamma (RARg) (AID 2283009; active = hit-call score of the fitted dose curve at least 0.9, where 1 is the maximum)
Procedure, shortened: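 Readout: reporter transcript levels via RT-PCR, 6-FAM primer-extension labelling, HpaI digestion and capillary electrophoresis. Cells: HepG2 carrying transfected RARg-GAL4 chimera plus UAS reporter set. Dosing 24 h; DMSO negative control.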

[9] = target: human Peroxisome Proliferator-activated Receptor alpha (PPARa), PPARA (gene 5465) (UniProt Q07869); test: ATG_PPARa_TRANS: Attagene TRANS-FACTORIAL HepG2 Assay for human Peroxisome Proliferator-activated Receptor alpha (PPARa) (AID 2283001; active = hit-call score of the fitted dose curve at least 0.9, where 1 is the maximum)
Procedure, shortened: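 Exposure: 24 h, transiently transfected HepG2 cells. Endpoint: GAL4-UAS reporter mRNA, RT-PCR with capillary electrophoresis fluorescence. Baseline: DMSO; increases fitted.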

[10] = target: Peroxisome proliferator-activated receptor gamma (Homo sapiens) (UniProt P37231); test: ATG_PPARg_TRANS: Attagene TRANS-FACTORIAL HepG2 Assay for human Peroxisome Proliferator-activated Receptor-gamma (PPARg) (AID 2283007; active = hit-call score of the fitted dose curve at least 0.9, where 1 is the maximum)
Procedure, shortened: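 Human hepatoma HepG2, transient MRTU transfection, 24 h treatment. mRNA reporter signal by RT-PCR plus capillary electrophoresis, fluorescence detection; fitted for increase over DMSO negative control.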

[11] = ATG_NF_kB_CIS: Attagene CIS-FACTORIAL HepG2 Assay for human Nuclear Factor Kappa B (NF-kB) (AID 2282991); conditions: HepG2 Attagene cis-factorial NF-kB reporter mRNA; actives raise or lower the signal
Procedure, shortened: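 Multiplexed cis-reporter assay in transiently transfected HepG2. 24 h treatment; RNA isolated, RT-PCR, labelled fragments resolved by CE. DMSO baseline.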

[12] = target: human Peroxisome Proliferator-activated Receptor delta (PPARd), PPARD (gene 5467) (UniProt Q03181); test: ATG_PPARd_TRANS: Attagene TRANS-FACTORIAL HepG2 Assay for human Peroxisome Proliferator-activated Receptor delta (PPARd) (AID 2283002; active = hit-call score of the fitted dose curve at least 0.9, where 1 is the maximum)
Procedure, shortened: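 HepG2 cells transiently transfected with multiplexed GAL4-UAS reporter units and exogenous chimeric NR-Gal4 proteins; 24 h compound exposure. Reporter mRNA measured by RT-PCR, 6-FAM labelling, HpaI digestion and capillary electrophoresis; gain of signal versus DMSO.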

[13] = target: human RAR-related Orphan Receptor beta (RORb), RORB (gene 6096) (UniProt Q92753); test: ATG_RORb_TRANS: Attagene TRANS-FACTORIAL HepG2 Assay for human RAR-related Orphan Receptor beta (RORb) (AID 2283010; active = hit-call score of the fitted dose curve at least 0.9, where 1 is the maximum)
Procedure, shortened: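 HepG2, transient MRTU transfection (GAL4-UAS reporters, exogenous NR-Gal4 chimeras); 24 h compound exposure; total RNA → RT-PCR → 6-FAM primer extension → HpaI digest → CE fluorescence. Positive direction vs DMSO baseline.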

[14] = BSK_3C_TissueFactor: BioMAP Diversity Plus: 3C Assay for Tissue Factor Biomarker Activity (AID 2282997); conditions: BioMAP 3C HUVEC, tissue factor biomarker readout; actives raise or lower the signal
Procedure, shortened: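 HUVEC, 3C system, 24 h post-dose; Tissue Factor by ELISA; bidirectional fit vs DMSO baseline.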

[15] = BSK_3C_uPAR: BioMAP Diversity Plus: 3C Assay for Urokinase-type plasminogen activator receptor (uPAR) Biomarker Activity (AID 2282998); conditions: BioMAP 3C HUVEC, uPAR biomarker ELISA; actives raise or lower the signal
Procedure, shortened: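 HUVEC primary cells; 24 h post-dose; uPAR by ELISA; gain or loss of signal fitted bidirectionally vs DMSO baseline.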

[16] = BSK_3C_VCAM1: BioMAP Diversity Plus: 3C Assay for Vascular cell adhesion molecule 1 (VCAM1) Biomarker Activity (AID 2282999); conditions: BioMAP 3C HUVEC, VCAM1 ELISA, cytokine-stimulated; actives raise or lower the signal
Procedure, shortened: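 Vascular primary endothelium (human umbilical vein) was exposed to chemicals and assayed 24 h later. VCAM-1 levels came from ELISA, with DMSO serving as baseline for bidirectional fitting.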

[17] = BSK_4H_Eotaxin3: BioMAP Diversity Plus: 4H Assay for Eotaxin 3 Biomarker Activity (AID 2283000); conditions: primary human endothelial cells (HUVEC); actives raise or lower the signal;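 also: CCL26 protein level quantified by ELISA in parallel with SRB cytotoxicity check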
Procedure, shortened: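 Readout is Eotaxin-3 (CCL26) level by ELISA in primary human umbilical vein endothelial cells harvested 24 h after chemical exposure; activity fitted in both directions against DMSO control.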

[18] = read-out: Intercellular Adhesion Molecule 1 (ICAM1), ICAM1 (gene 3383); test: BSK_3C_ICAM1: BioMAP Diversity Plus: 3C Assay for Intercellular Adhesion Molecule 1 (ICAM1) Biomarker Activity (AID 2283003); conditions: primary human endothelial cells (HUVEC); actives raise or lower the signal
Procedure, shortened: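 ELISA read-out of ICAM-1; HUVEC (primary human), 3C system, 24 h post-dosing; bidirectional fit vs DMSO baseline.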

[19] = BSK_3C_Proliferation: Cell Proliferation Assessment in the BioMAP Diversity Plus: 3C Assay (AID 2283006); conditions: primary human endothelial cells (HUVEC)
Procedure, shortened: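 HUVEC, sub-confluent; 48 h chemical exposure; 10% TCA fix, 0.1% SRB stain, A560 total protein. Gain or loss of signal fitted both directions vs DMSO control.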

Measured: AC50

Sequence of Peroxisome proliferator-activated receptor gamma (Homo sapiens) (P37231 whole entry, looked up): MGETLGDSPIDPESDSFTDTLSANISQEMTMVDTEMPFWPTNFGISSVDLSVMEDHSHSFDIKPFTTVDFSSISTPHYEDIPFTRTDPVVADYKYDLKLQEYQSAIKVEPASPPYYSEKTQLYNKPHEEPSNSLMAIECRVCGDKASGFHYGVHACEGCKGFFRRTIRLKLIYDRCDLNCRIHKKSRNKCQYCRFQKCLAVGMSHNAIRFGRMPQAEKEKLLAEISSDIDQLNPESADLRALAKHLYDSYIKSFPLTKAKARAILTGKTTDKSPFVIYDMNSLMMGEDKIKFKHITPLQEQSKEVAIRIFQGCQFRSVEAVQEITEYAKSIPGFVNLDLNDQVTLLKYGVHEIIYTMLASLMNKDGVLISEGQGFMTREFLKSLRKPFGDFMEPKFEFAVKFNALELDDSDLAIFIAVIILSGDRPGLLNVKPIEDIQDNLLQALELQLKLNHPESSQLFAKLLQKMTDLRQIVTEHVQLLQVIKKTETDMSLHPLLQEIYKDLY
Sequence of human Peroxisome Proliferator-activated Receptor alpha (PPARa), PPARA (gene 5465) (Q07869 whole entry, looked up, the tested form may be a part): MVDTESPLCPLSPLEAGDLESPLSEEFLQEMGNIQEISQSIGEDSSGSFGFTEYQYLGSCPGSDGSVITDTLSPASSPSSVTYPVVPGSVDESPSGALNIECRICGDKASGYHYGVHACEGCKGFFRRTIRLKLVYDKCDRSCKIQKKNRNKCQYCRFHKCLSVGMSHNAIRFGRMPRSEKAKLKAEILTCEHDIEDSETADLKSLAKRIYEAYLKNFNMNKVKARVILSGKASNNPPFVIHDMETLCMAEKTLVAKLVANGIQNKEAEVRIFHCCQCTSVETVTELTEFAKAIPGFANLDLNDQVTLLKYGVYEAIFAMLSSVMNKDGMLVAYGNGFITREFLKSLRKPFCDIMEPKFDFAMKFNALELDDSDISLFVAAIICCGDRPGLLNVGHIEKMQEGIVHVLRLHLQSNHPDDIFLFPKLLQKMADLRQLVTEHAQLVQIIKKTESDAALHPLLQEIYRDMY
Sequence of Nuclear receptor subfamily 1 group I member 2 (Homo sapiens) (O75469 whole entry, looked up, the tested form may be a part): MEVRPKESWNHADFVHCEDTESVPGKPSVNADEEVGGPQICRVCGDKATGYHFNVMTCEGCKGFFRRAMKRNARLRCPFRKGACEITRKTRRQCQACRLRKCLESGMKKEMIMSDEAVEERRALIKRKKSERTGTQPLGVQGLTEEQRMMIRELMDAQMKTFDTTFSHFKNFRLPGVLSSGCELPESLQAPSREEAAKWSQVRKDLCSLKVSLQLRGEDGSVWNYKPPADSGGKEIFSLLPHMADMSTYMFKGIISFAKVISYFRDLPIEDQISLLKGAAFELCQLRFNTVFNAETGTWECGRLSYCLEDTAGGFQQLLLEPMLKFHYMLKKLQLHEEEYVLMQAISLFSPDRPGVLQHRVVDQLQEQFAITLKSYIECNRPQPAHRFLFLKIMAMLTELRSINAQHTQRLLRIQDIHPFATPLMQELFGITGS
Sequence of Myc proto-oncogene protein (Homo sapiens) (P01106 whole entry, looked up): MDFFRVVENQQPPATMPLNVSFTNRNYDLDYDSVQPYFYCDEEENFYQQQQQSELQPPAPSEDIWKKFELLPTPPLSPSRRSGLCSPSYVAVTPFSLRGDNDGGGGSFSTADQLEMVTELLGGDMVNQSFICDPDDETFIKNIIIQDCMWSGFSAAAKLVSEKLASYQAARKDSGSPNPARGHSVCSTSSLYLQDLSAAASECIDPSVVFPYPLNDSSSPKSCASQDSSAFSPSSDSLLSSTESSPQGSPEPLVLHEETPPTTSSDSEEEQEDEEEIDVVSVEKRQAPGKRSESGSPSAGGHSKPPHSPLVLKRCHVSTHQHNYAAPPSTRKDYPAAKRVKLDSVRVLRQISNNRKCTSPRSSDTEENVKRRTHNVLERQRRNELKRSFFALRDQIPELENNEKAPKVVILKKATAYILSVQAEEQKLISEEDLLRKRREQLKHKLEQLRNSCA
Sequence of human Peroxisome Proliferator-activated Receptor delta (PPARd), PPARD (gene 5467) (Q03181 whole entry, looked up, the tested form may be a part): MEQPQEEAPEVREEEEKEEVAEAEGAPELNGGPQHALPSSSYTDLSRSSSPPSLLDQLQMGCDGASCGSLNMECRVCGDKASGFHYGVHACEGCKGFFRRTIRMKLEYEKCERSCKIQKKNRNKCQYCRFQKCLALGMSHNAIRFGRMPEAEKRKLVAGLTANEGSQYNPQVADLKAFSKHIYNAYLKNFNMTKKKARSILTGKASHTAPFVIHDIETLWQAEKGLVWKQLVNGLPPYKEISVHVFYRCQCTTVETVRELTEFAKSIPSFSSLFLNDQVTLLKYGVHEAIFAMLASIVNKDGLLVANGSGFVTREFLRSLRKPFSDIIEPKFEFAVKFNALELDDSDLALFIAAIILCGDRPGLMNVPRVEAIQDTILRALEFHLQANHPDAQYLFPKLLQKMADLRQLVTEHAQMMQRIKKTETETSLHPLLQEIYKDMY
Sequence of Cellular tumor antigen p53 (Homo sapiens) (P04637 whole entry, looked up): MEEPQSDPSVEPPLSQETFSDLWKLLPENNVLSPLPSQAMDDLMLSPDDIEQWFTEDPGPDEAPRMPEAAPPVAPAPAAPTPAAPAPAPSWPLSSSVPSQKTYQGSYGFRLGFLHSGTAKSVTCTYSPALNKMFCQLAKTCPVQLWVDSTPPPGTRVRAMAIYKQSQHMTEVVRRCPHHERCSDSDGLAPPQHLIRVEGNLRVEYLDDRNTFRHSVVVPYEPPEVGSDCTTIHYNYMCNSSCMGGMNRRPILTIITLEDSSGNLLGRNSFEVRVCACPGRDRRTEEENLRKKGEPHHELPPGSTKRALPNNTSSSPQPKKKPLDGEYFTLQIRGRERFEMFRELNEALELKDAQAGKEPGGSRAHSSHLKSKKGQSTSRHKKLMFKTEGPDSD
Sequence of human Retinoic Acid Receptor gamma (RARg), RARG (gene 5916) (P13631 whole entry, looked up, the tested form may be a part): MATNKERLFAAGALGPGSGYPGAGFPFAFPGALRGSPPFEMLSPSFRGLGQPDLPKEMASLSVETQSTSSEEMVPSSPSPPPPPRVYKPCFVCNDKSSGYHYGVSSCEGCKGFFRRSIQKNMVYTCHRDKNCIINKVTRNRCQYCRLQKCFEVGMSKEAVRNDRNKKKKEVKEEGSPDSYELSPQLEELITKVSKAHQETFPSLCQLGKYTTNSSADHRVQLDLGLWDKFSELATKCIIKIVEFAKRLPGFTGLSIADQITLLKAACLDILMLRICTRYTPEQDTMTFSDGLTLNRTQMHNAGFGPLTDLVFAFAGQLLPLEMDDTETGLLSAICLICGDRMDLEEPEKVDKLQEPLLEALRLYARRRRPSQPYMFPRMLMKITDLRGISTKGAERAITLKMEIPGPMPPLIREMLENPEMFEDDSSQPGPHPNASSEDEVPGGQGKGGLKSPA
Sequence of human Retinoic Acid Receptor beta (RARb), RARB (gene 5915) (P10826 whole entry, looked up, the tested form may be a part): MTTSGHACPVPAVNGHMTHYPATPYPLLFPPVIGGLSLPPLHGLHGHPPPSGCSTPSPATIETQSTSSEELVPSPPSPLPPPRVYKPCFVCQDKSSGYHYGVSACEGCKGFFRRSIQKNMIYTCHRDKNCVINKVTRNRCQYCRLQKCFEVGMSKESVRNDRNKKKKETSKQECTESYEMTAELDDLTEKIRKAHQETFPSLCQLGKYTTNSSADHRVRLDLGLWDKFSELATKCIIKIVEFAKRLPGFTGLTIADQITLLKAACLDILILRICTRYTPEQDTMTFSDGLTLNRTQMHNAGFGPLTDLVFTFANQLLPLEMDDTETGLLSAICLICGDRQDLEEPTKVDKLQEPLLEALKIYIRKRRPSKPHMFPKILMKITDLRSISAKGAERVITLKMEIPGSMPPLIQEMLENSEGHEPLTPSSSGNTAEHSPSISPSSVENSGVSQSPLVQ
Sequence of Retinoic acid receptor alpha (Homo sapiens) (P10276 whole entry, looked up, the tested form may be a part): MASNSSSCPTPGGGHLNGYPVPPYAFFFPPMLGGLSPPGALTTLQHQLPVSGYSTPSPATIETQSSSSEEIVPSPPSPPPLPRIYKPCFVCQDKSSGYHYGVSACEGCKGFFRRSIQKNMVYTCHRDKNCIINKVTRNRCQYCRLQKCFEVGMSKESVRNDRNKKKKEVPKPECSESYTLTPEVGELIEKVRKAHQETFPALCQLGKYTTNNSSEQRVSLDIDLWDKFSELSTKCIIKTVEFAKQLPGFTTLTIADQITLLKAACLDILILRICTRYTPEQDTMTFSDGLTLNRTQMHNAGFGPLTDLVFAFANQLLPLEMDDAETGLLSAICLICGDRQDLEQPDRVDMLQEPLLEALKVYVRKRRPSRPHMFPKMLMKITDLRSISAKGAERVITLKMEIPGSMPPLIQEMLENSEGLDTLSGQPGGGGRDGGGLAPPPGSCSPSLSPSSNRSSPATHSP
Sequence of human RAR-related Orphan Receptor beta (RORb), RORB (gene 6096) (Q92753 whole entry, looked up, the tested form may be a part): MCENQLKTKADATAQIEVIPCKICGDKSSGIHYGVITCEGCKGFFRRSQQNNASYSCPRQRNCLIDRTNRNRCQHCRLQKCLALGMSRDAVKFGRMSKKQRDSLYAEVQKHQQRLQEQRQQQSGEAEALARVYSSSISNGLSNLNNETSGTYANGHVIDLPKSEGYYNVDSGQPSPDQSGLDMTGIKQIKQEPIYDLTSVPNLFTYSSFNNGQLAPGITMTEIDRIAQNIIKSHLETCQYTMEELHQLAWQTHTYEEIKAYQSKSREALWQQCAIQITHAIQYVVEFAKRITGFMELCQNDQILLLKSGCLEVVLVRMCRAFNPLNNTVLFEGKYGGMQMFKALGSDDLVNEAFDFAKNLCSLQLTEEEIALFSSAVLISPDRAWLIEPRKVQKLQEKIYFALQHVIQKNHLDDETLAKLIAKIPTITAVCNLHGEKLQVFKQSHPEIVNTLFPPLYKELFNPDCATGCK

CCCCCCOC(=O)CCC
inactive: [1] | [2] | [3] | [4] | [5] | [6] | [8]
active: [7] 15.1 µM

CCCC1O[C@@H]2C[C@H]3[C@@H]4CCC5=CC(=O)C=C[C@]5(C)[C@H]4[C@@H](O)C[C@]3(C)[C@]2(C(=O)CO)O1 (stereo partly drawn)
inactive: [1] | [3] | [9] | [5] | [10] | [8]
active: [2] 78.9 µM | [4] 37.5 µM | [7] 1.36 µM

C=Cc1ccncc1
inactive: [1] | [4] | [9] | [6] | [13]
active: [11] 61.5 µM | [2] 25.1 µM | [3] 26.8 µM | [12] 25.6 µM | [10] 77.4 µM

CN(c1nccc(=O)[nH]1)C1CCN(c2nc3ccccc3n2Cc2ccc(F)cc2)CC1
active: [15] 1.84 µM
not listed: [4] | [9] | [11] | [12] | [13]
inactive: all other assays above

CCC(C)=O
inactive: [1] | [11] | [2] | [3] | [4] | [9] | [8]

O=C1OC[C@H](Cc2cccc(O)c2)[C@H]1Cc1cccc(O)c1
not listed: [5] | [6] | [7] | [9] | [13] | [19]
inactive: all other assays above

Cc1c(C2(c3cc(Br)c(O)c(Br)c3C)OS(=O)(=O)c3ccccc32)cc(Br)c(O)c1Br
active: [2] 52.5 µM | [7] 13 µM
inactive: [1] | [11] | [3] | [4] | [12] | [10] | [8]

CS(C)=O
inactive: [1] | [11] | [2] | [3] | [4] | [6] | [8] | [13]
